Results as given in publication PMC12280212.

Tests used:
Test in all cases: cross-linking mass spectrometry
[1] = molecular target: Actin, cytoplasmic 1 (UniProt P60709)
[2] = molecular target: Elongation factor 1-alpha 2 (UniProt Q05639)
[3] = molecular target: Histone H2B type 1-N (UniProt Q99877)
[4] = molecular target: T1, LIM and SH3 domain protein 1 (UniProt Q14847)
T1 sequence: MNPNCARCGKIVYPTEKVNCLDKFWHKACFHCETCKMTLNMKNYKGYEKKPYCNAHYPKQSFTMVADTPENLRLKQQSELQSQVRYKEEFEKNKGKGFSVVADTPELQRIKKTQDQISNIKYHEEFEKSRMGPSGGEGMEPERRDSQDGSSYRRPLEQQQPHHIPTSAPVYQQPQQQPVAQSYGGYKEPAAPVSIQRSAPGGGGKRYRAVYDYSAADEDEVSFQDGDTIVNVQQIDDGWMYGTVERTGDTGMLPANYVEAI

[5] = molecular target: Ubiquitin-ribosomal protein eS31 fusion protein (UniProt P62979)
[6] = molecular target: Large ribosomal subunit protein eL31 (UniProt P62899)
[7] = molecular target: Large ribosomal subunit protein uL4 (UniProt P36578)
[8] = molecular target: Vimentin (UniProt P08670)

Chain of Peptidyl-prolyl cis-trans isomerase A, P62937 (P62937 whole entry): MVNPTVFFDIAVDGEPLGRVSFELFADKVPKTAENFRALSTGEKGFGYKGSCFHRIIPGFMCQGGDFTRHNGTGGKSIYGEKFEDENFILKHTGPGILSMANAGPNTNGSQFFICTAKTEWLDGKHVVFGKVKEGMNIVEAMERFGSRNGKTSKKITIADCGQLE

Elongation factor 2, P13639
listed as a hit [1]: yes

Actin, cytoplasmic 1, P60709
listed as a hit [2]: yes
listed as a hit [3]: yes
listed as a hit [4]: yes
listed as a hit [5]: yes

Peptidyl-prolyl cis-trans isomerase A, P62937
listed as a hit [3]: yes

Large ribosomal subunit protein uL29, P42766
listed as a hit [6]: yes

Large ribosomal subunit protein uL6, P32969
listed as a hit [7]: yes

Protein S100-A6, P06703
listed as a hit [8]: yes
